Among the data in the supplement of paper PMC6555819 are PBM binding z-score values, retold here.

In this test the test system is VDR:RXRa (NR concentration 270 nM, RXRa partner concentration 90 nM). Put plainly: PBM binding z-score (relative to random genomic background probes); higher = stronger binding; sequences stand for … in GC…GCGATTGACAGCGTAGAATGAAGG
On the procedure: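 Protein-binding microarray (Agilent 4x180K custom design, double-stranded 60-nt probes: 5' GC cap, 34-nt variable region, 24-nt constant primer region; full probe sequence given). Purified or IVT nuclear receptor:RXRα heterodimers (3:1 NR:RXRα, mostly 270:90 nM) or homodimers were incubated for 1 h in PBS with 2% milk and no ligand, then detected with Alexa488 antibodies. Fluorescence from o1-orientation probes (~5 replicates averaged) was converted to z-scores against 500 random hg19 background probes. Variable regions are seed direct-repeat (DR0–DR5) sites, all their single-nucleotide variants and half-site ablations.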
For the sequence TCTCGGAGGACACGACGGTCAGAGCTTTCCAGAG, the PBM binding z-score was -0.164.

Consider GCATATAGGTAATACAAGGTGAACGTCCGATTGT, for which the PBM binding z-score amounted to 0.043. For the sequence TCTATTAGTTGGAGGGCAACCGACGAGTCCGTTT, the PBM binding z-score was determined as 1.27. On to GTACCAAGGGGAATAGGTCGTTGATGAGTAGGCG, for which the PBM binding z-score was 0.104. On to ACTAGCAGGCCAAGTTCGGGTCACTCAAACAAAG, for which the PBM binding z-score is 2.43. For CAAACTAGGTCAAAGGTCCAAGTCGAGCCAACCA the value was 3.41; for TAGCCTAGGTCATGGGCCAGCATACCACGCGAAC, 1.68. GCGACTGAGGCATCAGCAGGTTACCATAACTTAA registered a PBM binding z-score of -0.37. For AGAATGAGGTTATTAAGATCAGCGAATTGCGGTC the value was 2.57; for CGAACGAGGGCATGAGTCGATAGCAAATGCCGAT, 0.359. Turning to GCTTGTAGATCAAGGTTAAGAAAGACTAAGCTAA, the PBM binding z-score worked out at 0.156.

CCTACTGGGCCATCAGCTCATTGATATCAACGTT yielded a PBM binding z-score of -0.619. Sequence ACTATTAGTTGACTTAGGGCAACTGATACGACGC displayed a PBM binding z-score of 0.239. For GCTAGCAGGCCATTTGGGTGACTCAATGACGGGC the value was -0.749. For CAAACTAGGTCACGAAAGGTCAAACTCGAATGAC the value was 7.13. For ACTATTAGTTGAAACGAGGGCAACCGATAGGTTG the value was 1.63. For the sequence CGTCCAAGGTCAGCAGGTCAGTGACAGCGACGTG, the PBM binding z-score came out at 4.1. ATCGAAAGGTCGAAGCTGAGTATACCCACCCGAA gave a PBM binding z-score of 2.47. With GCTGCTAGGTCAACTGATGGTCAGCTTAAGCTCG, the PBM binding z-score was determined as 1.62. CCTAGCAGGGCAATCTGGGTCACTCAAGGCTTGA registered a PBM binding z-score of 1.08. For the sequence AATACAGGGTCATCGTAGGCGAGAGTACGCACAG, the PBM binding z-score came out at 5.01.

In turn, TGAATGAGGTTAAAGATCACGGAACGTGGCGTCG had a PBM binding z-score of 2.22.

ATATGTAAGTTATCGGGTCATTCAGTTTGCGCAT gave a PBM binding z-score of 4.93.

As for AGAATGAGGTTATTAAGATCAGGAAATTGCGGTC, the PBM binding z-score came to 2.43.

Consider CCTCGGAGGACAACAGGAGGTCACAGCTGCCAGA, for which the PBM binding z-score is 3.53. For TCATATAGGTAAACAGGTGAAAGACCGTAAGTTA the value was 1.05; for CAAACTAGGTCAAAGCTCAAAGTCGAGCCAACCA, 1.74. For CAAACTAGGTCACAGAGGTCAAAGTCCGTGCGTA the value was 8.16; for TCGAGTAGGTTAGTCGGGGCATTAAGCCAACATA, 1.66; for CGTCCAAGGTCAGAGAGGTCAGTGAGTGCCGAGT, 7.44. For CAAACTAGGTCACCGGAAGGTCAAGGTCCGCATG the value was 5.58. TCGAGTAGGTTAGGGGAATTCAGAATGGCGTCGA came in with a PBM binding z-score of -0.154. As to TTACCAAGGTGAAGGTCATTGATCCCTCTGTAGA, the PBM binding z-score was 3.43. For the sequence GCTGCTAGCTCAACTGATGGTCAGCTAAAGCTCG, the PBM binding z-score was -0.797.

On to ATATGTAGGTTAGCTTGGGTCATTCAGACTAGGC, for which the PBM binding z-score came to 2.64. On to CCTCGGAGGACAACAGGAGGTCAGTGCTGCCAGA, for which the PBM binding z-score is 1.59. As to TCATATAGGTAAAGGTGTAAGTCGAACGATATGA, the PBM binding z-score is 0.297. As to AGAATGAGCTTATTAAGATCAGGGAATTGCGGTC, the PBM binding z-score is -0.43. For CCGACTGGTGCAAAGGTTACCATACTCAGTACGA the value was 1.74. For GGAACGCGGGCAAAGTTGATAGCATCTGTCGACG the value was -0.564.
